In PubChem BioAssay (Tox21):
A number with no mark means an inactive call. Results filed as inconclusive are left out. A call without a number means that no potency is given here. Calls of active or inactive are those of the source. Unless noted, calls follow the shape of the full dose curve.

Legend:
[1] = Nuclear factor erythroid 2-related factor 2/antioxidant responsive element (Nrf2/ARE) small molecule agonists: qHTS cell viability counter screen in human keratinocytes (AID 1919968; active = well fitted curve in the direction sought with a large enough effect in the repeat runs; an effect the other way counts as inactive or inconclusive; also: nearly all actives have a fitted effect of over 55% in size)
In short: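 Seed 1,500 KeratinoSens cells per well, then incubate 5 h at 37 C/5% CO2. Add compounds in DMSO and incubate 23 h. Add CellTiter-Fluor, wait 1 h and read fluorescence.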

[2] = Nuclear factor erythroid 2-related factor 2/antioxidant responsive element (Nrf2/ARE) small molecule agonists: luciferase reporter gene qHTS assay in human keratinocytes (AID 1919969); also: nearly all actives have a fitted effect of over 35% in size
[3] = target: Gonadotropin-releasing hormone receptor (Homo sapiens) (UniProt P30968); experiment: Human gonadotropin-releasing hormone receptor (GnRHR) small molecule agonists, calcium flux assay in GnRHR-HEK293 cells (AID 1920063); also: nearly all actives have a fitted effect of over 35% in size
Chain of Gonadotropin-releasing hormone receptor (Homo sapiens) (P30968 whole entry, looked up): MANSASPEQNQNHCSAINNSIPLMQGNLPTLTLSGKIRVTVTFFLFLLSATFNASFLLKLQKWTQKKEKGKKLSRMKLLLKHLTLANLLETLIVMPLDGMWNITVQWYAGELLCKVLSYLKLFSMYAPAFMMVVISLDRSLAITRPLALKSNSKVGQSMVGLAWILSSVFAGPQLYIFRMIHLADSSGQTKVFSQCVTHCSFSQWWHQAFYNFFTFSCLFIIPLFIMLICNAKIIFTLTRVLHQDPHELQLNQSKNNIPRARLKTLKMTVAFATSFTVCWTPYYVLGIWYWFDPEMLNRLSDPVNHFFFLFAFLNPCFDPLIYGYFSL
In short: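 Cells: HEK293 stably expressing human GnRHR. Steps: overnight (18 h) culture, 1 h calcium dye loading at 37 C, compound addition, kinetic fluorescence read at 480/540 nm. Each compound tested at 15 concentrations in triplicate.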

[4] = target: KiSS-1 receptor (Homo sapiens) (UniProt Q969F8); experiment: Human kisspeptin (KISS1R) small molecule agonists, calcium flux assay in KISS1R-HEK293 cells (AID 1920064; active = well fitted curve in the direction sought with a large enough effect in the repeat runs; an effect the other way counts as inactive or inconclusive)
Chain of KiSS-1 receptor (Homo sapiens) (Q969F8 whole entry, looked up): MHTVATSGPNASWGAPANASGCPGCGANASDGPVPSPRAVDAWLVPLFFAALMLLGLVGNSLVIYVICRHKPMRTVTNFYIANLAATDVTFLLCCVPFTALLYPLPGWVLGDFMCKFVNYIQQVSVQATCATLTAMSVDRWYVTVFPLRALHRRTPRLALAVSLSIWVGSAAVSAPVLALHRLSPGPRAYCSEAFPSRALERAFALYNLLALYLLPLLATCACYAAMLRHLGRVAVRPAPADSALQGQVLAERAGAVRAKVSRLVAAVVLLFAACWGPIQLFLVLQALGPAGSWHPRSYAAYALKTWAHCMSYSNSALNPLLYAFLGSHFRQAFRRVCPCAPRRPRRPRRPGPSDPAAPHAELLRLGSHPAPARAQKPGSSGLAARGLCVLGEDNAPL
In short: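 Cells plated and incubated 18 h; dye added, 1 h at 37 C; compounds in DMSO pinned in; signal read at 480/540 nm every second for 3 min. Each compound tested at 15 concentrations in triplicate.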

[5] = G protein-coupled receptor (GPCR) small molecule agonists, calcium flux assay: HEK293 wild type cell line counter screen (AID 1920065)
In short: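 Counter-screen of the Tox21 10K library for non-specific calcium release: dye-loaded cells received compounds in DMSO and were monitored by kinetic fluorescence (480/540 nm, 3 min). Fifteen concentrations, run in triplicate.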

[6] = p53 small molecule agonists, cell-based qHTS assay with human liver microsomes (AID 1963577)
In short: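 p53RE-bla reporter cells were pre-incubated 5 h at 37 C, then treated with compounds plus human liver microsomes (0.5 mg/mL final) and NADPH (0.5 mg/mL final) for 16 h at 37 C. Beta-lactamase activity was read by LiveBLAzer fluorescence after 2 h at room temperature.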

[7] = p53 small molecule agonists, cell-based qHTS assay with rat liver microsomes (AID 1963578); also: potency is read from the fitted curve at half-maximal effect
In short: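 p53RE-bla cells were exposed to compounds together with rat liver microsomes (0.5 mg/mL final) and NADPH (0.5 mg/mL final) for 16 h at 37 C, then read by LiveBLAzer beta-lactamase fluorescence after 2 h at room temperature.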

[8] = p53 small molecule agonists, cell-based qHTS assay with human liver microsomes: qHTS cell viability counter screen (AID 1963579); also: nearly all actives have a fitted effect of over 45% in size
In short: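 p53RE-bla cells (4,000/well) were pre-incubated 5 h at 37 C, then given compounds in DMSO plus human liver microsomes (0.5 mg/mL final) and NADPH (0.5 mg/mL final) for 16 h at 37 C. Viability was read by CellTiter-Glo luminescence.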

[9] = p53 small molecule agonists, cell-based qHTS assay with rat liver microsomes: qHTS cell viability counter screen (AID 1963580); also: nearly all actives have a fitted effect of over 45% in size
In short: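 Viability is assessed in parallel with the p53 reporter read: HCT-116 p53RE-bla cells receive compounds plus rat microsomes and NADPH (0.5 mg/mL final apiece), incubate 16 h at 37 C, and then CellTiter-Glo luminescence is recorded.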

[10] = p53 small molecule agonists, cell-based qHTS assay: qHTS cell viability counter screen (AID 1963581); also: nearly all actives have a fitted effect of over 45% in size
In short: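 Cells: HCT-116 with p53 response element-driven beta-lactamase. Treatment: 16 h, 37 C, compounds in DMSO. Read: CellTiter-Glo luminescence after 30 min RT.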

[11] = p53 small molecule agonists, cell-based qHTS assay (AID 1963582; active = well fitted activation curve with a large enough effect in the signal ratio in the repeat runs, not every such curve was filed as active; the % refers to the signal ratio)
In short: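 Quantitative HTS in p53RE-bla cells: after a 5 h settling period, compounds delivered in DMSO were left on cells for 16 h at 37 C, and reporter induction was measured as fluorescence following 2 h substrate loading.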

[12] = target: 5-hydroxytryptamine receptor 2A (Homo sapiens) (UniProt P28223); experiment: 5-hydroxytryptamine receptor 2A (HTR2A) small molecule antagonists, cell-based qHTS assay (AID 1963586); also: nearly all actives have a fitted effect of over 45% in size
Chain of 5-hydroxytryptamine receptor 2A (Homo sapiens) (P28223 whole entry, looked up): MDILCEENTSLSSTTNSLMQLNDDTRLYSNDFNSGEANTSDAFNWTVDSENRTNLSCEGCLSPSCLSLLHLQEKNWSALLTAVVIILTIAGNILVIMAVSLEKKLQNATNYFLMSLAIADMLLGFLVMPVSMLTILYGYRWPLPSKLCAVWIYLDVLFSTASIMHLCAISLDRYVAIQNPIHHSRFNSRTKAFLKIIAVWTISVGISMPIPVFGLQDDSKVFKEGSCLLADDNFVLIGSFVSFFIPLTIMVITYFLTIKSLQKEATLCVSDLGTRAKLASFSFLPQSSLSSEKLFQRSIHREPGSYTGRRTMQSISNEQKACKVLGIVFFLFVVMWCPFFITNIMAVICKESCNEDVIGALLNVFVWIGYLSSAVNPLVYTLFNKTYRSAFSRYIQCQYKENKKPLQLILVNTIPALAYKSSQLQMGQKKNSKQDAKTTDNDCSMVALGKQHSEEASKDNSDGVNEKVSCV
In short: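 Antagonist-mode intracellular calcium assay: DOI (4 nM) added after 5 min compound pre-incubation at room temperature to dye-loaded HTR2A-CHO cells. Fluorescence followed for 3 min, sampled every second.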

[13] = target: 5-hydroxytryptamine receptor 2A (Homo sapiens) (UniProt P28223); experiment: 5-hydroxytryptamine receptor 2A (HTR2A) small molecule agonists, cell-based qHTS assay (AID 1963587); also: nearly all actives have a fitted effect of over 30% in size
In short: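 CHO cells stably expressing human HTR2A, plated 18 h, loaded with calcium dye 1 h at 37 C. Agonist mode: compounds added and intracellular calcium fluorescence recorded kinetically for 2 min at 1 sec intervals.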

[14] = target: Muscarinic acetylcholine receptor M1 (Homo sapiens) (UniProt P11229); experiment: Cholinergic receptor muscarinic 1 (CHRM1) small molecule antagonists, cell-based qHTS assay (AID 1963588); also: nearly all actives have a fitted effect of over 40% in size
Chain of Muscarinic acetylcholine receptor M1 (Homo sapiens) (P11229 whole entry, looked up): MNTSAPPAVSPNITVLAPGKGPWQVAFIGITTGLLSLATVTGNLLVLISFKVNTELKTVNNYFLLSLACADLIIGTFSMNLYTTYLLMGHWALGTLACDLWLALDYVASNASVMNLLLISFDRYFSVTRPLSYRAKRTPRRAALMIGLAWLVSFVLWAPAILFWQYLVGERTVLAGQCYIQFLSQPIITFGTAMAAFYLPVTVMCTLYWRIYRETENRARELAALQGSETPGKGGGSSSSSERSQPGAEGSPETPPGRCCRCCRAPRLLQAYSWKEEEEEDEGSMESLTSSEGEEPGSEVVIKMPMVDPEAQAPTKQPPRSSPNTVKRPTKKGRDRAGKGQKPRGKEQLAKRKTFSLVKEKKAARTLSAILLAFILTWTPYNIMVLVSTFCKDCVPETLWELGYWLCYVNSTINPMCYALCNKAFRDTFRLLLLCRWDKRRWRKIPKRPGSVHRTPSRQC
In short: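 CHRM1-CHO calcium-flux assay, antagonist mode. Cells were seeded 18 h, dye-loaded 1 h at 37 C and given compound for 5 min at RT, then acetylcholine was added at 50nM. FDSS fluorescence was read 3 min; 15 concentrations, three runs.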

[15] = target: Muscarinic acetylcholine receptor M1 (Homo sapiens) (UniProt P11229); experiment: Cholinergic receptor muscarinic 1 (CHRM1) small molecule agonists, cell-based qHTS assay (AID 1963589); also: nearly all actives have a fitted effect of over 35% in size
In short: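 Agonist-mode qHTS in CHO cells stably carrying human muscarinic M1. Intracellular calcium is tracked by fluorescence every second after compound transfer; each compound runs at 15 concentrations in three independent runs.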

[16] = cAMP Responsive Elements (CRE) small molecule agonists, cell-based qHTS assay (AID 1963590)
In short: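 Agonist mode qHTS in CRE-bla HEK 293T cells: compounds dosed from DMSO for 3 h at 37 C/5% CO2, followed by LiveBLAzer B/G FRET substrate for 2 h at room temperature.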

[17] = cAMP Responsive Elements (CRE) small molecule antagonists, cell-based qHTS assay (AID 1963591; active = well fitted inhibition curve with a large enough effect in the signal ratio in the repeat runs, not every such curve was filed as active; the % refers to the signal ratio)
In short: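 Antagonist mode: test compounds are co-incubated with the adenylyl cyclase activator NKH477 (0.25 uM final) on CRE-bla HEK293T cells for 3 h at 37 °C, followed by LiveBLAzer substrate loading.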

[18] = target: Beta-2 adrenergic receptor (Homo sapiens) (UniProt P07550); experiment: Adrenergic beta2 receptor (ADRB2) small molecule antagonists, cell-based qHTS assay (AID 1963592); also: series mostly up to about 92 µM; nearly all actives have a fitted effect of over 50% in size
Chain of Beta-2 adrenergic receptor (Homo sapiens) (P07550 whole entry, looked up): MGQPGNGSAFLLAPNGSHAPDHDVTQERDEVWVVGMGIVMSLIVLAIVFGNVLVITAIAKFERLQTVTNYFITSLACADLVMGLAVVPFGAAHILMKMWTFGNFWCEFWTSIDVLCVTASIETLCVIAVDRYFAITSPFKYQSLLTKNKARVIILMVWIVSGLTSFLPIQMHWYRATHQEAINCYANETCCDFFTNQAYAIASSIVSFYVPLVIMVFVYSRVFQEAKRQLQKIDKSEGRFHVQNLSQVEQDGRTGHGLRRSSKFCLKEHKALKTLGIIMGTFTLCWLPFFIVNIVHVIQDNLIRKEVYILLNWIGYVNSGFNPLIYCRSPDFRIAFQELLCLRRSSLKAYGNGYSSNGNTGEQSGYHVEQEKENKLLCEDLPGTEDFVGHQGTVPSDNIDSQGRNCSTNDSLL
In short: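 Cells (CHO, stable ADRB2 overexpression) incubated 18-20hr at 37C; compounds added from DMSO; agonist mix (1nM isoproterenol, 100uM IBMX, 25uM Ro-20-1724) added; 0.5hr RT; d2-cAMP and anti-cAMP-cryptate added; 1hr RT; 665/615 nm read.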

[19] = target: D(2) dopamine receptor (Homo sapiens) (UniProt P14416); experiment: Dopamine D2 receptor (DRD2) small molecule agonists, cell-based qHTS assay (AID 1963594); also: nearly all actives have a fitted effect of over 35% in size
Chain of D(2) dopamine receptor (Homo sapiens) (P14416 whole entry, looked up): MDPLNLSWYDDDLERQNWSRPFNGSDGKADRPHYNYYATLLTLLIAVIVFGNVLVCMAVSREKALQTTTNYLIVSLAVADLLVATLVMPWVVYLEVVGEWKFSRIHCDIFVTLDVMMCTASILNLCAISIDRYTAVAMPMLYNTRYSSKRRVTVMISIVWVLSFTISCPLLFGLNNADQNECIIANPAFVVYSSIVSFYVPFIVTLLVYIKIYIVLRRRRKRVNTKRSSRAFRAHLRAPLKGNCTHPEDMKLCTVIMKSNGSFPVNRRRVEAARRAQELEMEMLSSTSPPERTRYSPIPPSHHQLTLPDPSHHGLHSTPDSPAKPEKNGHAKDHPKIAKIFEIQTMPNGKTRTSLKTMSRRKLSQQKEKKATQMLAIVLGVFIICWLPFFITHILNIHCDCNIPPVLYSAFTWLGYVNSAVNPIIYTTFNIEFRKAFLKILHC
In short: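 HEK293 cells stably expressing human DRD2, pre-treated with PDE inhibitor Ro20-1724 (0.1 mM final) and compound 10 min at room temperature, then stimulated with NKH477 (200nM […]) for 30 min. cAMP read by HTRF (665/620 nm).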

[20] = target: D(2) dopamine receptor (Homo sapiens) (UniProt P14416); experiment: Dopamine D2 receptor (DRD2) small molecule antagonists, cell-based qHTS assay (AID 1963595; active = well fitted inhibition curve with a large enough effect in the signal ratio in the repeat runs, with a control signal flat; the % refers to the signal ratio)
In short: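 DRD2-HEK293; 0.1 mM Ro20-1724; cpd 10 min RT; NKH477 200 nM + quinpirole 12 nM, 30 min RT; HTRF cAMP (cAMP-d2/anti-cAMP cryptate), 665/620 nm ratio after 1 h.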

SMILES	Potency [1]	Potency [2]	Potency [3]	Potency [4]	Potency [5]	Potency [6]	Potency [7]	Potency [8]	Potency [9]	Potency [10]	Potency [11]	Potency [12]	Potency [13]	Potency [14]	Potency [15]	Potency [16]	Potency [17]	Potency [18]	Potency [19]	Potency [20]
N#CC(c1ccccc1)c1ccccc1	inactive	inactive	inactive	inactive	inactive	inactive	inactive	inactive	inactive	inactive	inactive	inactive	inactive	inactive	inactive	inactive	inactive	inactive	inactive	inactive
Cc1cc(Cl)ccc1O	inactive	inactive	inactive	inactive	inactive	inactive	inactive	inactive	inactive	inactive	inactive	inactive	inactive	inactive	inactive	inactive	inactive	inactive	inactive	inactive
CNC(=O)Oc1cccc2ccccc12	inactive	inactive	inactive	inactive	inactive	inactive	32.4 µM (active)	inactive	inactive	inactive	inactive	inactive	inactive	inactive	inactive	inactive	inactive	inactive	inactive	inactive
